In all, about 35,000 sequences were measured (“fluorescence intensity (a.u.)”: median about 10,000, highest 2% from about 52,000 on). This excerpt belongs to a sample that is enriched for the highest values.

In this assay the target is T1, OsWOX13 (Oryza sativa, UniProt Q5QMM3 1-267).
T1 sequence: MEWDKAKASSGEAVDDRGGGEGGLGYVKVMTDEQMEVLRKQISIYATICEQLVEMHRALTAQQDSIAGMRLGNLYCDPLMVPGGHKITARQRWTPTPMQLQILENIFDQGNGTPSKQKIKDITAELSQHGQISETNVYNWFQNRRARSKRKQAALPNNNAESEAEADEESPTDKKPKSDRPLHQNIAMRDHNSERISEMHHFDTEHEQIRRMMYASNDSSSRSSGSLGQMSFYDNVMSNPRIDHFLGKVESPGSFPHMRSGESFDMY
Briefly: protein-binding microarray (RPBM); PBS, 2% BSA, 51.3 ng/ul salmon testes DNA, 50 uM zinc acetate, 200 nM TF, 25 C, 1 h; high values mean tight binding. The following applies: protein: recombinant; tags: N-terminal polyhistidine and DsRed monomer fusion (pET32a); label: CyDye5-dUTP incorporated in the synthesized complementary strand; 3' TTTTT single-stranded linker to array surface; dsDNA, one strand shown. In outline: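 Transcription factors were made in E. coli BL21-CodonPlus as N-terminal fusions to a polyhistidine tag and DsRed, then purified on Ni–NTA. After primer extension with Cy5-dUTP and blocking with 2% BSA, a custom Agilent array was exposed for 1 h at 25 °C to 200 nM protein in PBS, 2% BSA, salmon testes DNA and 50 µM zinc acetate. Washed arrays were scanned on an Axon 4000B, and the binding signal is per-feature fluorescence intensity in arbitrary units.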
Consider “GGCGTATTTCCCAATCATTGTGCGGTCCAAAACCATCGCCCGGAGTCACCTAGTGCAG”, for which the binding signal was 10000 fluorescence intensity (a.u.). Next, “AATTAAATAAATTATAATTTATTTTATTGAGATTTGATTTCGGAGTCACCTAGTGCAG”: 41300 fluorescence intensity (a.u.). Next, “TTTAGTAATTGGTAGAGCTCAAATTTCTAAATTTAACTTCCGGAGTCACCTAGTGCAG”: 6730 fluorescence intensity (a.u.); “TATATTTAATTATTGATTTGATGTAACCAATTTAGTATTACGGAGTCACCTAGTGCAG”: 23400 fluorescence intensity (a.u.); “GTTTTAGCTAATATTTAATTAATCATGTGCTAATGAGCTACGGAGTCACCTAGTGCAG”: 8590 fluorescence intensity (a.u.).

For the sequence “TAAAATTAACGTGGACACTAATCTAGTTTAGACTTTGATTCGGAGTCACCTAGTGCAG”, the binding signal is 15500 fluorescence intensity (a.u.). Next, “ATTAATCCACAATTATCAAAAGTTTACTGTAGCATCACATCGGAGTCACCTAGTGCAG”: 5730 fluorescence intensity (a.u.). Next, “TTTGGTTGGATTGGATTGGATTGGATTGGCTGCTTCCCTGCGGAGTCACCTAGTGCAG”: 25000 fluorescence intensity (a.u.). Next, “TCACTGTTATTTAATTATATATATATATATATATTCATGCCGGAGTCACCTAGTGCAG”: 8880 fluorescence intensity (a.u.). As to “AAGGATTAGATATGATTCAATCTTTTGGTTCAAAGTTCTTCGGAGTCACCTAGTGCAG”, the binding signal was 6590 fluorescence intensity (a.u.). Next, “ATTCATTAATCTGTACTAATTGATATTGCTAAGCAGCTGCCGGAGTCACCTAGTGCAG”: 34200 fluorescence intensity (a.u.); “AAGATGAGGTGATAGACTGACTAGCACTGAGCTTGCCCGGCGGAGTCACCTAGTGCAG”: 14400 fluorescence intensity (a.u.); “TGATTGATTGCTTGATTGGGAGTGTCCTTTGGGCGAGCTGCGGAGTCACCTAGTGCAG”: 64900 fluorescence intensity (a.u.). Next, “TGGAATGATGTTGGGATTGATGGATGGATGTATGTTTTGTCGGAGTCACCTAGTGCAG”: 15300 fluorescence intensity (a.u.); “AGCCTAATTAATCTATAATTAGAGAATGTTTACTGTAGCACGGAGTCACCTAGTGCAG”: 46200 fluorescence intensity (a.u.); “AAAATTTAAATTTTCAGGCTTAAATTTGAAATTGATTTTACGGAGTCACCTAGTGCAG”: 7780 fluorescence intensity (a.u.). Next, “CACTATCTGATCCTAATTACACACTGATGCAGGGGTAAATCGGAGTCACCTAGTGCAG”: 3790 fluorescence intensity (a.u.); “TTGCTAATGACGGATTAATTAGGCTTAATAAATTCGTCTCCGGAGTCACCTAGTGCAG”: 33900 fluorescence intensity (a.u.); “TTTGTGATTAAGCTCTTGGTCTCGTCTCCGCGAGCTCAGCCGGAGTCACCTAGTGCAG”: 5540 fluorescence intensity (a.u.). In the case of “GTGATAATTTAGTTACTAAACATGTTGTGAAACTTTATCTCGGAGTCACCTAGTGCAG”, the binding signal was 3720 fluorescence intensity (a.u.). Next, “TGTTGGTTAAGTAATTAATTAAGTCTTGGCTATTGGCGATCGGAGTCACCTAGTGCAG”: 13500 fluorescence intensity (a.u.); “CCGGATTTCAGTTATTTCCTAATTGCATTTCTATATGGACCGGAGTCACCTAGTGCAG”: 9320 fluorescence intensity (a.u.); “TTATTGATTGATTGAATCAGACTGAAATTCCAAACCACGACGGAGTCACCTAGTGCAG”: 63100 fluorescence intensity (a.u.). Next, “TTGGTGTAATTGACATGCGGGCCCACAATTTTATTATTTTCGGAGTCACCTAGTGCAG”: 23800 fluorescence intensity (a.u.); “TAATAATTGATTAAACAGAGCAAATTTTAGCTTGCAGATACGGAGTCACCTAGTGCAG”: 48500 fluorescence intensity (a.u.); “TTAATTGATTAATTTCCTTAACCAAATCTTGGCGACTTGACGGAGTCACCTAGTGCAG”: 61200 fluorescence intensity (a.u.). Take “AGGTGTACATGATTGTTTGCTTCCTTGCTGCAGCTCGGCGCGGAGTCACCTAGTGCAG”: the binding signal was 14100 fluorescence intensity (a.u.). Next, “TCTAATTACTTCATGATTTGATAATTTGGTGTTACAGTAACGGAGTCACCTAGTGCAG”: 52400 fluorescence intensity (a.u.). For “CTTTGTCTTTGTTTCTTGTTGATTGCAGGATCAAATCAACCGGAGTCACCTAGTGCAG”, the binding signal was 5330 fluorescence intensity (a.u.). Next, “TCCCCTTGATTGATTGATCACCATTATTATAACATCCTCTCGGAGTCACCTAGTGCAG”: 64400 fluorescence intensity (a.u.); “CATTAATTAAACTAACCCATCCATTGATTGATTATCAGTGCGGAGTCACCTAGTGCAG”: 63500 fluorescence intensity (a.u.); “ATCATAATGTGTATGCATGATTAGAGGGCGCAAATTTGTACGGAGTCACCTAGTGCAG”: 14600 fluorescence intensity (a.u.). Next, “CTGAAACTGATTGAACTTTTGTCCATTTTCAGATCGTGTACGGAGTCACCTAGTGCAG”: 49400 fluorescence intensity (a.u.); “CTTGATTGGATCAGGATCATTTGGCATGGTTTACAAGGGCCGGAGTCACCTAGTGCAG”: 65100 fluorescence intensity (a.u.); “CATTATTTCACTTGATTAAATTGCTTTAACTTTTATTTAGCGGAGTCACCTAGTGCAG”: 15900 fluorescence intensity (a.u.).

Turning to “CCCAAACGCCCTGAAATCAAATTGAATATTCCAATTTGCACGGAGTCACCTAGTGCAG”, the binding signal was 4630 fluorescence intensity (a.u.). In the case of “CGAAATTATAATGATTAAACAAAATTGATCGATATAACTACGGAGTCACCTAGTGCAG”, the binding signal was 41000 fluorescence intensity (a.u.).

On to “ATTTGATCCAAATTATATGGTTATTAATCAAATCCCATAGCGGAGTCACCTAGTGCAG”, for which the binding signal is 10200 fluorescence intensity (a.u.). Next, “CTAATTGGCAAATTAAACAAAGAAGAAGAGGAAAGGAAGGCGGAGTCACCTAGTGCAG”: 44700 fluorescence intensity (a.u.); “ACTTGATTGAAATCGAAGCATCTGTTTTCGCGTGTTTGAGCGGAGTCACCTAGTGCAG”: 59900 fluorescence intensity (a.u.); “AAAATATAATCAAAATAATTTACTTATCCATGTAATCATACGGAGTCACCTAGTGCAG”: 3770 fluorescence intensity (a.u.).

On to “ATTTGTCTAGTACTCCTAATTGGTACATCGACGATCTGCGCGGAGTCACCTAGTGCAG”, for which the binding signal was 6670 fluorescence intensity (a.u.).
